In all, about 330,000 compounds went through this assay and about 1,400 (0.42%) were called active.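 How the source made its calls: active means inhibition above its plate's threshold, mean inhibition of all tested compounds on the plate plus 3 SD (cut at about 37% in these data); inactive means the rest.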 Shown is part of a subset that was picked to be rich in actives.
These compounds were tested against Orexin/Hypocretin receptor type 1 (Homo sapiens) (UniProt O43613) (assay: blockers of orexin-A calcium signaling via HCRTR1 – fluorescence, CHO/OX1R cells, Fluo-8 calcium, primary screen (AID 434989;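 further: 0% = orexin A challenge wells and 100% = SB-334867-A antagonist wells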)). Details: Fluo-8 calcium fluorescence, at 5 µM, active compounds read high.
Orexin/Hypocretin receptor type 1 (Homo sapiens), sequence (O43613 whole entry, looked up): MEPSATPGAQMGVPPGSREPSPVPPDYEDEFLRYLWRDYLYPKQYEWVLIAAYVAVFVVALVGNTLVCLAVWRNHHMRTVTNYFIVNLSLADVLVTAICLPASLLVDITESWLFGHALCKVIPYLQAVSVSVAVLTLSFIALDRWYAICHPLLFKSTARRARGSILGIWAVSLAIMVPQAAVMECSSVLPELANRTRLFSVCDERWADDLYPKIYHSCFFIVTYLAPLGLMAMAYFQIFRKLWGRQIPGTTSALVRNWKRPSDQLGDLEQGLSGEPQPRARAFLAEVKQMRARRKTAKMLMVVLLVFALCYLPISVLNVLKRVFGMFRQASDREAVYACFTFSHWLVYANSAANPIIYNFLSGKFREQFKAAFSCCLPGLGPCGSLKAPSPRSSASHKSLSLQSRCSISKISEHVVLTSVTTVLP

SMILES	inhibition
COc1cccc(OCc2cc(C(=O)N3CCN(C(=O)c4ccco4)CC3)no2)c1	-6.35% (inactive)
COc1ccc(CNC(=O)C[C@H]2C[C@H](C(=O)N3CCOCC3)[C@@]3(C)c4[nH]c5cc(CCC(=O)N(C)C)ccc5c4CCN3C2=O)cc1OC	-8.18% (inactive)
CC(=O)N1CCCc2cc(S(=O)(=O)N3CCCC(C(=O)N4CCN(c5cccc(Cl)c5)CC4)C3)ccc21 (stereo not given)	72.6% (active)
CC(=O)N1c2ccc(S(=O)(=O)N3CCCC(C(=O)Nc4cccc(Cl)c4)C3)cc2CC1C (stereo not given)	0.09% (inactive)
Cc1ccc(NC(=O)C2CCCN2S(=O)(=O)c2cccc3cccnc23)c(C)c1 (stereo not given)	-30.7% (inactive)
CC[C@]12c3[nH]c4ccc(Cl)cc4c3CCN1C(=O)[C@@H](CC(=O)NCCCOC)C[C@@H]2C(=O)N1CCN(C(=O)c2ccco2)CC1	-0.28% (inactive)
C[C@]12c3[nH]c4ccc(Cl)cc4c3CCN1C(=O)[C@@H](CC(=O)NCCCn1ccnc1)C[C@@H]2C(=O)N1CCOCC1	-3.04% (inactive)
COc1ccc2sc(-c3ccc(N(C)C)cc3)c(C#CCO)c2c1	61% (active)
CCN(CC)S(=O)(=O)c1ccc(N(C)Cc2cccc(OC)c2OC)nc1	39% (active)
Cc1ccc(NC(=O)OCc2cncs2)cc1	-7.33% (inactive)
CCOC(=O)N1CCN(C(=O)C2CCN(S(=O)(=O)c3cc(Cl)ccc3OCC)CC2)CC1	-21.5% (inactive)
O=C(COC(=O)c1ccccn1)NNC(=O)c1ccc(Br)cc1	-3.43% (inactive)
CCOC(=O)Cn1c(=O)oc2cc(S(=O)(=O)N(C)Cc3ccco3)ccc21	-12% (inactive)
COc1ccccc1/C=N/Nc1nc(C)c(C(C)=O)s1	-4.69% (inactive)
O=C(Nc1cccc(Br)c1)c1ccc2snnc2c1	-1.56% (inactive)
O=C(O)c1ccccc1CSc1nc2ccccc2s1	-10.9% (inactive)
CCCCCCCC(=O)NC(Nc1ccccc1OC)C(Cl)(Cl)Cl (stereo not given)	51.6% (active)
C=CCn1c(SCC(=O)NCc2ccccc2)nnc1-c1cc(Br)ccc1O	-7.43% (inactive)
Oc1ccc(N=Nc2nccs2)c(O)c1	-44.9% (inactive)
COc1ccc(CNC(=O)C[C@H]2C[C@H](C(=O)N3CCOCC3)[C@@]3(CCC4CCCC4)c4[nH]c5ccc(Cl)cc5c4CCN3C2=O)cc1OC	19.8% (inactive)
CCN(CC(=O)Nc1ccccc1OC)C(=O)Cn1cnc2ccccc2c1=O	-15.9% (inactive)
CCOC(=O)C1CCN(c2ncnc3c2oc2ccc(Br)cc23)CC1	-11.1% (inactive)
O=C(CN1C(=O)NC2(CCOc3ccccc32)C1=O)Nc1cccc([N+](=O)[O-])c1 (stereo not given)	-4.96% (inactive)
COC(=O)c1sc(-c2ccc(C(C)(C)C)cc2)cc1NC(=O)/C=C/C(=O)O	55.5% (active)
C=CC[C@H](CC(=O)OC(C)(C)C)C(=O)OC[C@H]1CCCN1C(=O)[C@H](CC=C)CC(=O)N(CCO)Cc1ccccc1	-15.6% (inactive)
